# Results: ChEMBL document CHEMBL2218924, “A broad activity screen in support of a chemogenomic map for kinase signalling research and drug discovery” (Biochem J, 2013)
# Legend:
# [1] = target: T1, Serine/threonine-protein kinase D1 (Homo sapiens) (UniProt Q15139); conditions: at 1 µM
# T1 sequence (whole entry): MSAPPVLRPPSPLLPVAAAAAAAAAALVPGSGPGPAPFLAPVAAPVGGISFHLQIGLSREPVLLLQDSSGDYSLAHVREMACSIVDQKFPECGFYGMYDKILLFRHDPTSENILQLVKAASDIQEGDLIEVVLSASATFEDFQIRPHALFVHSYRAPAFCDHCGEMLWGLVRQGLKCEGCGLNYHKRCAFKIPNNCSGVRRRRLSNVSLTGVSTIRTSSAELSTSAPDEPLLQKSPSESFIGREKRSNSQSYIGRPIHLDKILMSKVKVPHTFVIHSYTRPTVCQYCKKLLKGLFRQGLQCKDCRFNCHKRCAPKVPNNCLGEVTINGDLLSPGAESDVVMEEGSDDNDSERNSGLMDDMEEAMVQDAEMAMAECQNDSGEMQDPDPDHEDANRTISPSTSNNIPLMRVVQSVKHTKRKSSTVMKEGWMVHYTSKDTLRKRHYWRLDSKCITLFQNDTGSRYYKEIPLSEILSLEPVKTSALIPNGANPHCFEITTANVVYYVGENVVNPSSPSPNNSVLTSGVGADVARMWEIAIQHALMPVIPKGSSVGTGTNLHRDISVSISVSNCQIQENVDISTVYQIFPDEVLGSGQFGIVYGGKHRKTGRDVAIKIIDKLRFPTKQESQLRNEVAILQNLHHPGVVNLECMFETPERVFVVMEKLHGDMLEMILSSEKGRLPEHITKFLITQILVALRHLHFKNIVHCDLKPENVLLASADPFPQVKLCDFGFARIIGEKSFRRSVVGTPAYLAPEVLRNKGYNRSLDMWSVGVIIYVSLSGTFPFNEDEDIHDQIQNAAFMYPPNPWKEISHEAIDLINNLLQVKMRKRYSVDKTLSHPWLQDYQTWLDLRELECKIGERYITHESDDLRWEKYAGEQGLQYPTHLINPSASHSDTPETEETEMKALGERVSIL
# [2] = target: T1, Serine/threonine-protein kinase D1 (Homo sapiens); conditions: at 10 µM
# [3] = target: T2, MAP kinase-activated protein kinase 5 (Homo sapiens) (UniProt Q8IW41); conditions: at 1 µM
# T2 sequence (whole entry): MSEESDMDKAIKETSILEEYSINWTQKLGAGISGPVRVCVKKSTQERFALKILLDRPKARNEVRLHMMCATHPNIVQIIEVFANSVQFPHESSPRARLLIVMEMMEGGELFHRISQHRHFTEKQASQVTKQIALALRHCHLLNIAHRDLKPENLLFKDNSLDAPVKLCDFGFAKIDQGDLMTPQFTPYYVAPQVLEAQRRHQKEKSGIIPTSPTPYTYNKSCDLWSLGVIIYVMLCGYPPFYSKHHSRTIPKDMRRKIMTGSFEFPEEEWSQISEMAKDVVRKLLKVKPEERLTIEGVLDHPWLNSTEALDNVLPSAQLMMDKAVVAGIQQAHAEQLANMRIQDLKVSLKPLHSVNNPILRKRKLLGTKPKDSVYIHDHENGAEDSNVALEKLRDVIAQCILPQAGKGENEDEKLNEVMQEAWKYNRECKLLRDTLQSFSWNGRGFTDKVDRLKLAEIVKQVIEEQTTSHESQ
# [4] = target: T2, MAP kinase-activated protein kinase 5 (Homo sapiens); conditions: at 10 µM
# [5] = target: T3, Serine/threonine-protein kinase D2 (Homo sapiens) (UniProt Q9BZL6); conditions: at 10 µM
# T3 sequence (whole entry): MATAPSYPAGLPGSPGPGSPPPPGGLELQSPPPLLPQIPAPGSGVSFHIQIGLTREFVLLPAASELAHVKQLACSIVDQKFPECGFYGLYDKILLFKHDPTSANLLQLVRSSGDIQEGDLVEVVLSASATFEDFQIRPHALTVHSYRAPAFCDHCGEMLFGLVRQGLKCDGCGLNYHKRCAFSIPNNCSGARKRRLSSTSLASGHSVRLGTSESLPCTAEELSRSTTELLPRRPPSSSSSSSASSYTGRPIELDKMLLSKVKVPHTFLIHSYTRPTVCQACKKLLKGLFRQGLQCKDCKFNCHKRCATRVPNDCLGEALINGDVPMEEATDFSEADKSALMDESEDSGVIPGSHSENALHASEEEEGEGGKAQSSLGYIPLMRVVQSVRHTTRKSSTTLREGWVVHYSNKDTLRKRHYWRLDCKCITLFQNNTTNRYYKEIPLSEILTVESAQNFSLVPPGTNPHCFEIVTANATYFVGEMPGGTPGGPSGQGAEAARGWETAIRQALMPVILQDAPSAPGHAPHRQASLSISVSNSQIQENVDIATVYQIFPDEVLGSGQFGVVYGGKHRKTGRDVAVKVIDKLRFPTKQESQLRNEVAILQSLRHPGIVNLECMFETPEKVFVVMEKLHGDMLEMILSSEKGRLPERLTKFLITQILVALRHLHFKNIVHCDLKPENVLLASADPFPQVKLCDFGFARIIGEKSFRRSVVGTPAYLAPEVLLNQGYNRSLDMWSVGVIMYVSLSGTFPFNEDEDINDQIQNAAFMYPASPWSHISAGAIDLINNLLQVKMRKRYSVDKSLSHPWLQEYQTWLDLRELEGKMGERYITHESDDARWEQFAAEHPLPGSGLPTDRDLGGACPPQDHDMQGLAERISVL
# [6] = target: Tyrosine-protein kinase FRK (Homo sapiens) (UniProt P42685); conditions: at 1 µM
# [7] = target: Tyrosine-protein kinase FRK (Homo sapiens) (UniProt P42685); conditions: at 10 µM
# [8] = target: Protein kinase C theta type (Homo sapiens) (UniProt Q04759); conditions: at 1 µM
# [9] = target: Protein kinase C theta type (Homo sapiens) (UniProt Q04759); conditions: at 10 µM
# [10] = target: T4, cGMP-dependent protein kinase 1 (Homo sapiens) (UniProt Q13976); conditions: at 1 µM
# T4 sequence (whole entry): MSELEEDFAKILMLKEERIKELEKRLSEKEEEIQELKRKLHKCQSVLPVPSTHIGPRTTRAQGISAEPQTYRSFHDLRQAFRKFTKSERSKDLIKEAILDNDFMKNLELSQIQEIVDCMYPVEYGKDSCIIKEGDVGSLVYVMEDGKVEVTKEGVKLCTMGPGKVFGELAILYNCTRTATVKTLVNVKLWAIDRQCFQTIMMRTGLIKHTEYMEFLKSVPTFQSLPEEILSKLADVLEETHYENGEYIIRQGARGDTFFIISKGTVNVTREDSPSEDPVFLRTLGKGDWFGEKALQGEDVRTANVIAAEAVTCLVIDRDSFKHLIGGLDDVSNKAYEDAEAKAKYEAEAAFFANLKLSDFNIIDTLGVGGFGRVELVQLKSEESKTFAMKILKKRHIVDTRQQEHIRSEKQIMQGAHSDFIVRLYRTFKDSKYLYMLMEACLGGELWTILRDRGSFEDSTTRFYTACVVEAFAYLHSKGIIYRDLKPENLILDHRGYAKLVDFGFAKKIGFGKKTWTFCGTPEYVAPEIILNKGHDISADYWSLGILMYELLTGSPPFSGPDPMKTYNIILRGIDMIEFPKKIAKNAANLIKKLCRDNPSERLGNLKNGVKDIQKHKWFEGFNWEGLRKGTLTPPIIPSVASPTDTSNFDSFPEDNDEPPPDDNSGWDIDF
# [11] = target: T4, cGMP-dependent protein kinase 1 (Homo sapiens); conditions: at 10 µM
# [12] = target: T4, cGMP-dependent protein kinase 1 (Homo sapiens); conditions: at 1 µM; remark: listed apart in the source
# [13] = target: T4, cGMP-dependent protein kinase 1 (Homo sapiens); conditions: at 10 µM; remark: listed apart in the source
# [14] = target: Serine/threonine-protein kinase N2 (Homo sapiens) (UniProt Q16513); conditions: at 1 µM
# [15] = target: Serine/threonine-protein kinase N2 (Homo sapiens) (UniProt Q16513); conditions: at 10 µM
# [16] = target: T3, Serine/threonine-protein kinase D2 (Homo sapiens); conditions: at 1 µM
# [17] = target: Protein kinase C eta type (Homo sapiens) (UniProt P24723); conditions: at 10 µM
# [18] = target: T5, Protein kinase C iota type (Homo sapiens) (UniProt P41743); conditions: at 1 µM
# T5 sequence (whole entry): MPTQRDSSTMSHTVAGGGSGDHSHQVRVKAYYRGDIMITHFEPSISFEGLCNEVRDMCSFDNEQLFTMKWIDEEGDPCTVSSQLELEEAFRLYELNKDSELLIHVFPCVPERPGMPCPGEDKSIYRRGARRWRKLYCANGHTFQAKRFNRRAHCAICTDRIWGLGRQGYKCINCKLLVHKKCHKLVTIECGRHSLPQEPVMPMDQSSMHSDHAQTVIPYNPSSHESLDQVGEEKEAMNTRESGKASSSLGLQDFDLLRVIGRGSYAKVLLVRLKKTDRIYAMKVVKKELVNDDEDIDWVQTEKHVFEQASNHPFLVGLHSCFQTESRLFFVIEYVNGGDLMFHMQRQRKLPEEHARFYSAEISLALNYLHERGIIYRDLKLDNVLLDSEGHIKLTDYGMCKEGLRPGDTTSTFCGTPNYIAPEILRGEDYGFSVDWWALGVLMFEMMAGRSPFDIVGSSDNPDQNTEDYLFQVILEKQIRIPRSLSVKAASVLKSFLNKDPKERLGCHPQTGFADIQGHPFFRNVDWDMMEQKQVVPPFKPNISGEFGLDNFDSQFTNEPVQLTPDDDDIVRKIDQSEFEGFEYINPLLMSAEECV
# [19] = target: T5, Protein kinase C iota type (Homo sapiens); conditions: at 10 µM
# [20] = target: Protein kinase C eta type (Homo sapiens) (UniProt P24723); conditions: at 1 µM
# Chain of Serine/threonine-protein kinase N2 (Homo sapiens) (Q16513 whole entry, looked up): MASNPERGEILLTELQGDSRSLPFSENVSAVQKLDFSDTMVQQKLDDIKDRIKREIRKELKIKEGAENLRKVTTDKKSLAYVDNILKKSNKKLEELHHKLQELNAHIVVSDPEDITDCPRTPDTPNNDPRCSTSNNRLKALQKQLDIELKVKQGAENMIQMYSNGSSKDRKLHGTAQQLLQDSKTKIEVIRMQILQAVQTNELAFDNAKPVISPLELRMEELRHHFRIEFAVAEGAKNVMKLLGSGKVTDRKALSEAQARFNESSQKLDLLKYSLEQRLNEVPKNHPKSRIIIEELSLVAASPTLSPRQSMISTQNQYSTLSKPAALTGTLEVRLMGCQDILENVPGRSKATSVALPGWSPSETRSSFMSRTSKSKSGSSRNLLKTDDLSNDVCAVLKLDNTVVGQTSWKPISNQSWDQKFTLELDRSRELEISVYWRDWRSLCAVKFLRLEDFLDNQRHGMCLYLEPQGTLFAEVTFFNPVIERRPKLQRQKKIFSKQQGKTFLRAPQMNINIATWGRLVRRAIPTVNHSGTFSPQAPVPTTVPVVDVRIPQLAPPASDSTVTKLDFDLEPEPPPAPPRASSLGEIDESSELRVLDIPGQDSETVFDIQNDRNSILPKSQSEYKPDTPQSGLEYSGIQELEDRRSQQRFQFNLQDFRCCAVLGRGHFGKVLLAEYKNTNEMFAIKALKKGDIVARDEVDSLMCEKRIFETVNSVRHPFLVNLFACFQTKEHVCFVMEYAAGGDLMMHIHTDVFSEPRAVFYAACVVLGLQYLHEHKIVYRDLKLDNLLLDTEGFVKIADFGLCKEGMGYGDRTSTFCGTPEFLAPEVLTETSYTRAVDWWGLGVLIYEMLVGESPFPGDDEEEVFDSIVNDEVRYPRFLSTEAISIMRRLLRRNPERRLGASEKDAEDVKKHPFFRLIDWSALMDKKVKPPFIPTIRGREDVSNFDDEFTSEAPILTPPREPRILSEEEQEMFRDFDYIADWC
# Chain of Tyrosine-protein kinase FRK (Homo sapiens) (P42685 whole entry): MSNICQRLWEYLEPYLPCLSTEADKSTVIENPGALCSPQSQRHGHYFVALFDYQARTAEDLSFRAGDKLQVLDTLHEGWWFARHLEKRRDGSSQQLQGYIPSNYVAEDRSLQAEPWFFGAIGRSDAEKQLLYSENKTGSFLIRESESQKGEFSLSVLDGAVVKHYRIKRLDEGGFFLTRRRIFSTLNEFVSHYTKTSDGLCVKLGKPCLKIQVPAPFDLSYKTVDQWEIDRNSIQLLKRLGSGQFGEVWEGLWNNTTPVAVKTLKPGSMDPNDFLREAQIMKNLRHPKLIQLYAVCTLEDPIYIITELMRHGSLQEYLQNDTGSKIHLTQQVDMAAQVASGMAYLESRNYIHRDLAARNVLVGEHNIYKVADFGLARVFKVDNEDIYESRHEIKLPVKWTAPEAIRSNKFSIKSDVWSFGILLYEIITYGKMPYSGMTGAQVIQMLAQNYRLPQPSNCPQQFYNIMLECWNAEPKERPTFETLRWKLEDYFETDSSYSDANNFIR
# Chain of Protein kinase C eta type (Homo sapiens) (P24723 whole entry): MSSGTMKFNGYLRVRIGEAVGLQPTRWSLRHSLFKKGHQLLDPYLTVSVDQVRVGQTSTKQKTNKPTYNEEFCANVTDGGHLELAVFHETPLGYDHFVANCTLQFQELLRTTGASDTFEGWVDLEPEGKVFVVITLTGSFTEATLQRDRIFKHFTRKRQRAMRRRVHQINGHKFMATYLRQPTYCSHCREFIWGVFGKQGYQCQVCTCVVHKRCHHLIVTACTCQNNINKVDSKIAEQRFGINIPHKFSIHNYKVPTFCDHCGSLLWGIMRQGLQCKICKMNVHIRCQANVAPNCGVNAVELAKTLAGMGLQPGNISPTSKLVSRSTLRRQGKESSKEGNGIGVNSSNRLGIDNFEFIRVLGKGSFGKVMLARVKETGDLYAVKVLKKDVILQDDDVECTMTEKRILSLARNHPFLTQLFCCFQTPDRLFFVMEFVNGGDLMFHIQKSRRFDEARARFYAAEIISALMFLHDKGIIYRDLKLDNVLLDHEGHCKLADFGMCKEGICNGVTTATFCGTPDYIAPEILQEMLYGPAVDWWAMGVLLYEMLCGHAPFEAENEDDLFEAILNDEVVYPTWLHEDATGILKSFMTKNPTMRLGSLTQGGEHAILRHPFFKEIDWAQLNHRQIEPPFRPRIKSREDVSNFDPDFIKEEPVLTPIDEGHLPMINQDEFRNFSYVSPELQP
# Chain of Protein kinase C theta type (Homo sapiens) (Q04759 whole entry, looked up): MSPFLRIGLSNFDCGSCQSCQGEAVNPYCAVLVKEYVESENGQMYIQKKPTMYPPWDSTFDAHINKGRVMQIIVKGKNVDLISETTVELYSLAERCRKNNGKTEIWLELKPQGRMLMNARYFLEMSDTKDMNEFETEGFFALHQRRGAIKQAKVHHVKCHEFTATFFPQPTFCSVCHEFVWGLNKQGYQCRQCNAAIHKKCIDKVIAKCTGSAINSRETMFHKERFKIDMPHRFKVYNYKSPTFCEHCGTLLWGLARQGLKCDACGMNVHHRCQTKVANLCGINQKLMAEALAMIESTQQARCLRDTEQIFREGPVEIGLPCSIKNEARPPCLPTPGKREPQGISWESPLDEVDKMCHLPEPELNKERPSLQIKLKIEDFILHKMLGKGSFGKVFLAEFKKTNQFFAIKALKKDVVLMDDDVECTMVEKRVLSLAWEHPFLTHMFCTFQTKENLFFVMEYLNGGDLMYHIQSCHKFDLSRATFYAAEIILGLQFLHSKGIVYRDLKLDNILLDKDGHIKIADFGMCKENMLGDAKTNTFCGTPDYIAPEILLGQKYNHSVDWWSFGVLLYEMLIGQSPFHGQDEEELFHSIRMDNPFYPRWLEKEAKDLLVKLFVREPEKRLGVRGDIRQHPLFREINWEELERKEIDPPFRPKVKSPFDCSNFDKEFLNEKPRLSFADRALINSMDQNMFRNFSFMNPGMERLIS
smiles,measurement,setting,value
NCCNc1ncc(C(N)=O)c(Nc2cccc(C(F)(F)F)c2)n1,residual activity,[1],35%
same,residual activity,[2],8%
same,residual activity,[3],42%
same,residual activity,[4],11%
Fc1ccc(-c2nc3n(c2-c2ccncc2)CCS3)cc1,residual activity,[2],48%
same,residual activity,[5],89%
same,residual activity,[6],99%
same,residual activity,[7],51%
CCOC(=O)c1c(C)[nH]c(/C=C2\C(=O)Nc3ccccc32)c1C,residual activity,[3],88%
same,residual activity,[4],81%
c1ccc(-c2cnc(Nc3ccc(OCCN4CCCC4)cc3)s2)cc1,residual activity,[8],115%
same,residual activity,[9],102%
same,residual activity,[10],122%
same,residual activity,[11],136%
same,residual activity,[12],70%
same,residual activity,[13],77%
same,residual activity,[3],120%
same,residual activity,[4],111%
same,residual activity,[14],102%
same,residual activity,[15],100%
same,residual activity,[6],72%
same,residual activity,[7],16%
CC(C)(C)c1nc2c3ccc(F)cc3c3c(=O)[nH]ccc3c2[nH]1,residual activity,[1],8%
same,residual activity,[2],16%
same,residual activity,[16],40%
same,residual activity,[5],22%
same,residual activity,[10],45%
same,residual activity,[11],45%
same,residual activity,[12],30%
same,residual activity,[13],19%
same,residual activity,[3],47%
same,residual activity,[4],45%
same,residual activity,[14],29%
same,residual activity,[15],39%
same,residual activity,[6],74%
same,residual activity,[7],60%
Cc1cc(C)c(/C=C2\C(=O)Nc3ccccc32)[nH]1,residual activity,[8],103%
same,residual activity,[1],78%
same,residual activity,[10],104%
same,residual activity,[11],103%
same,residual activity,[13],78%
same,residual activity,[3],78%
NC(=O)c1cccc(-c2cc(Nc3ccc(OC(F)(F)F)cc3)ncn2)c1,residual activity,[17],91%
same,residual activity,[18],92% (inactive)
same,residual activity,[19],69%
same,residual activity,[5],91%
same,residual activity,[4],78%
CN([C@@H](Cc1ccc(OS(=O)(=O)c2cccc3cnccc23)cc1)C(=O)N1CCN(c2ccccc2)CC1)S(=O)(=O)c1cccc2cnccc12,residual activity,[20],116%
same,residual activity,[17],100%
same,residual activity,[1],113%
same,residual activity,[5],79%
same,residual activity,[12],67%
same,residual activity,[7],79%
O=C(Nc1ccc(Cl)cc1)c1ccccc1NCc1ccncc1,residual activity,[3],60%
same,residual activity,[4],51%
same,residual activity,[6],19%
same,residual activity,[7],1%
O=C1Nc2ccccc2/C1=C\c1c(Cl)[nH]c2ccccc12,residual activity,[17],80%
same,residual activity,[8],81%
same,residual activity,[9],71%
same,residual activity,[1],99%
same,residual activity,[2],65%
same,residual activity,[11],84%
same,residual activity,[13],72%
same,residual activity,[6],83%
same,residual activity,[7],73%
N#C/C(=C1/Nc2ccccc2S1)c1ccnc(NCCc2cccnc2)n1,residual activity,[8],95%
same,residual activity,[9],72%
same,residual activity,[1],73%
same,residual activity,[2],36%
same,residual activity,[15],59%
same,residual activity,[6],75%
same,residual activity,[7],72%
Oc1cccc(-c2nc(N3CCOCC3)c3oc4ncccc4c3n2)c1,residual activity,[8],84%
same,residual activity,[9],86%
same,residual activity,[18],89% (inactive)
same,residual activity,[1],97%
same,residual activity,[2],89%
same,residual activity,[10],120%
same,residual activity,[13],90%
same,residual activity,[3],98%
